High-throughput results from PubChem BioAssay.
A selection: hits, their analogues and other compounds. The true share with any hit is near 19%.
IL1B secr inh: inflammasome signaling inhibition, IL-1 beta readout; THP-1 LPS/ATP IL-1B secretion, AlphaLISA, 16 h; hits give low values; 360,000 tested, 4.7% active; activity change, % at 57.5 µM; AID 743279; in the data active = activity change below about -50%; inconclusive = mostly about -30% to -49%
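Secreted IL-1B measured by AlphaLISA bead assay after 16 h compound exposure of THP-1 cells; compounds (final up to 57.5 uM) added 1 h before LPS (250 ng/mL) and ATP (1.25 mM) stimulation; lower signal means less secretion.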
DT40 TDP1 CPT: growth inhibition of DT40 Tdp1-/-;hTDP1 cells with camptothecin (screen for TDP1 inhibitors) | chicken DT40 Tdp1-/-;hTDP1 cells + 20 nM CPT, ATP luminescence, 48 h | 420,000 tested, 12% active | Potency, µM (doses to about 46.2 µM), inactives show top-dose activity change, negative = growth inhibition, hits mostly inhibitors; also: potency is read from the fitted curve at half-maximal effect; nearly all actives have a fitted effect of over 55% in size
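Cell growth measured by CellTiter-Glo luminescence after a minimum 48 h, 37 C compound exposure with 20 nM CPT in Tdp1-knockout DT40 cells stably expressing hTDP1, seeded 400/well; qHTS titration format.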
TDP1 cell noCPT: qHTS for Inhibitors of human tyrosyl-DNA phosphodiesterase 1 (TDP1): qHTS in cells in absence of CPT | DT40 Tdp1-/- hTDP1 cells, no CPT, ATP luminescence, 48 h | Potency, µM (series often up to 46.2 µM), inactives show at the top dose activity change, negative = growth inhibition, actives largely listed as inhibitors | 420,000 tested, 15% active; also: potency is read from the fitted curve at half-maximal effect; nearly all actives have a fitted effect of over 55% in size
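DT40 Tdp1-/-;hTDP1 cells, no CPT (DMSO vehicle only), 400 cells/well; compounds pin-transferred; ≥48 hr, 37 °C; CellTiter-Glo 30 min RT dark, luminescence read.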
HT1080NT lethal: kills 2HG-producing HT-1080-NT fibrosarcoma cells; HT-1080-NT fibrosarcoma viability, CellTiter-Glo ATP luminescence, 48 h; Potency, µM (highest dose often 46.1 µM), for the others: at the top dose activity, negative = less viability, usual class: cytotoxic; 360,000 tested, 1.6% active;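 also: NT is the 2HG producing partner of a matched IDH1 knockdown line; potency is read from the fitted curve at half-maximal effect; 0% = DMSO-treated cells and -100% = media-only wells without cells; nearly all actives have a fitted effect of over 55% in size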
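Luminescent CellTiter-Glo readout after 48 hours of compound exposure at 37 degrees C defined viability of HT-1080-NT cells. Activity was normalized to DMSO wells and cell-free media wells; concentration-response curves were fitted and assigned curve classes.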
HT1080 IDH1KD tx: kills HT-1080 cells with IDH1 knockdown; HT-1080 IDH1 knockdown viability, ATP luminescence, 48 h; Potency, µM (series often up to 46.1 µM), inactives show at the highest dose activity, negative = toxicity, actives largely listed as cytotoxic; 360,000 tested, 2% active;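 also: potency is read from the fitted curve at half-maximal effect; 0% = DMSO wells and -100% = cell-free medium wells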
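Knockdown cells (IDH1KD HT-1080) received compounds 2 h after plating at 750 cells/well and were kept 48 h at 37 °C in 5% FBS RPMI. A CellTiter-Glo luminescence read gave % activity for curve fitting.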
The depositor's hits bear a star; [ ] = remark or other dose. Unless noted, calls follow the shape of the dose curve; as a rule, active = well fitted curve in the direction sought with a large enough effect; inconclusive = small, poorly fitted or top-dose-only effect, or another doubt; inactive = no such curve, though single readings can be large; an effect the other way counts as inactive or inconclusive. Unless noted, % is scaled to controls: 0 for no effect and ±100 for the full control effect.

For Cc1ccccc1Nc1c(-c2ccccc2)nc2cccc(C)n12 the results were DT40 TDP1 CPT inconclusive, TDP1 cell noCPT 3.2µM*, HT1080NT lethal inconclusive and HT1080 IDH1KD tx -24%.
Screening COc1cc(O)c(C(CCN2CCCC(C)C2)c2cc(OC)c(OC)c(OC)c2)c(OC)c1 (stereo unspecified) returned IL1B secr inh -21, DT40 TDP1 CPT inconclusive, TDP1 cell noCPT -22%, HT1080NT lethal 0% and HT1080 IDH1KD tx -3%.
CCOC(=O)c1c(NC(=O)CSc2nnc(C)s2)sc2c1CCCCC2 was read as IL1B secr inh -2, DT40 TDP1 CPT inconclusive, TDP1 cell noCPT inconclusive, HT1080NT lethal -20% and HT1080 IDH1KD tx inconclusive.
Cc1ccc(NS(=O)(=O)c2ccc(C(=O)N3CCCCCCC3)cc2)cc1 was read as IL1B secr inh -3, DT40 TDP1 CPT 23µM*, TDP1 cell noCPT inconclusive, HT1080NT lethal -9% and HT1080 IDH1KD tx -22%.
`COc1cc2c(c(O)c1OC)-c1c(cc(OC)c(OC)c1OC)C[C@@H](C)[C@@H](C)C2` gave IL1B secr inh -11, DT40 TDP1 CPT inconclusive, TDP1 cell noCPT inconclusive, HT1080NT lethal 8% and HT1080 IDH1KD tx 11%.
For COc1ccc(S(=O)(=O)NCC(c2ccc3c(c2)OCO3)N2CCOCC2)cc1 (stereo unspecified) the results were IL1B secr inh 3, DT40 TDP1 CPT 8%, TDP1 cell noCPT 1%, HT1080NT lethal 4% and HT1080 IDH1KD tx 1%.
Screening CCOC(=O)c1ccc(NC(=O)c2nc[nH]c2C(=O)N2CCN(c3ccccc3)CC2)cc1 returned IL1B secr inh -2, DT40 TDP1 CPT inconclusive, TDP1 cell noCPT inconclusive, HT1080NT lethal 3% and HT1080 IDH1KD tx 4%.
O=C(NCCc1c[nH]c2ccccc12)c1cc(S(=O)(=O)N2CCCCC2)ccc1N1CCOCC1 was read as IL1B secr inh 0, DT40 TDP1 CPT inconclusive, TDP1 cell noCPT 13µM*, HT1080NT lethal -10% and HT1080 IDH1KD tx -7%.
`COC(=O)CCC(=O)N1CCc2cc(S(=O)(=O)N3CCN(c4ccccc4Cl)CC3)ccc21` gave IL1B secr inh 13, DT40 TDP1 CPT -10%, TDP1 cell noCPT inconclusive, HT1080NT lethal 1% and HT1080 IDH1KD tx 9%.
COc1ccc(-c2nnc(SCC(=O)Nc3cc(C)on3)o2)cc1 was read as IL1B secr inh 0, DT40 TDP1 CPT inconclusive, TDP1 cell noCPT inconclusive, HT1080NT lethal 17% and HT1080 IDH1KD tx 12%.
For Cc1cc(C)cc(NC(=O)c2ccc(CSc3nnc(C)s3)cc2)c1 the results were IL1B secr inh inconclusive, DT40 TDP1 CPT inconclusive, TDP1 cell noCPT inconclusive, HT1080NT lethal -7% and HT1080 IDH1KD tx -6%.
For Oc1ccc(N=Cc2ccc(-c3cccs3)s2)cc1 the results were IL1B secr inh 14, DT40 TDP1 CPT inconclusive, TDP1 cell noCPT inconclusive, HT1080NT lethal -28%[9.24 µM] and HT1080 IDH1KD tx 10µM*.
`COc1cc(C(=O)NCC2(N(C)C)CCCCC2)ccc1OCc1ccccc1` gave IL1B secr inh -17, DT40 TDP1 CPT 9%, TDP1 cell noCPT inconclusive, HT1080NT lethal inconclusive and HT1080 IDH1KD tx 9.2µM*.
Screening COc1ccccc1OCC(=O)NNc1c2ccccc2nc2ccccc12 returned IL1B secr inh inconclusive, DT40 TDP1 CPT inconclusive, TDP1 cell noCPT 18µM*, HT1080NT lethal -10% and HT1080 IDH1KD tx -10%.
CSC1=NC(C(Cl)(Cl)Cl)N=C(c2ccc(C)cc2)N1 (stereo unspecified) was read as IL1B secr inh 30, DT40 TDP1 CPT 0.82µM*, TDP1 cell noCPT 0.58µM*, HT1080NT lethal 0.37µM* and HT1080 IDH1KD tx 0.65µM*.
`Cc1cc(C(=O)Nc2ccncc2)c(C)o1` gave IL1B secr inh -7, DT40 TDP1 CPT inconclusive, TDP1 cell noCPT inconclusive, HT1080NT lethal -1% and HT1080 IDH1KD tx -6%.
`CCc1nc2ccc(C(=O)N(C)CC(=O)Nc3ccc(F)c(F)c3F)cc2nc1CC` gave IL1B secr inh 10, DT40 TDP1 CPT inconclusive, TDP1 cell noCPT inconclusive, HT1080NT lethal 14% and HT1080 IDH1KD tx inconclusive.
For CC(C)c1ccc(C(C(=O)NC2CCCC2)N(C(=O)c2csnn2)C2CC2)cc1 (stereo unspecified) the results were IL1B secr inh -9, DT40 TDP1 CPT -30%, TDP1 cell noCPT inconclusive, HT1080NT lethal 2% and HT1080 IDH1KD tx -3%.
Screening Cc1cccc(-c2noc(CCCC(=O)NC3CCCCC3)n2)c1 returned IL1B secr inh 17, DT40 TDP1 CPT inconclusive, TDP1 cell noCPT inconclusive, HT1080NT lethal 0% and HT1080 IDH1KD tx -2%.
For COc1cc2cc(-c3ccc(O)cc3O)nc(C)c2cc1OC the results were IL1B secr inh -73*, DT40 TDP1 CPT 10µM*, TDP1 cell noCPT 6.5µM*, HT1080NT lethal -12% and HT1080 IDH1KD tx inconclusive.
Cc1nnc(SCC(=O)NC23CC4CC(CC(C4)C2)C3)s1 was read as IL1B secr inh 6, DT40 TDP1 CPT -21%, TDP1 cell noCPT -10%, HT1080NT lethal 10% and HT1080 IDH1KD tx 14%.
For COC(=O)[C@H](Cc1ccc(O)cc1)NC(=O)Cn1cnc2c(SC)nc(N)nc21 the results were IL1B secr inh 33, DT40 TDP1 CPT -1%, TDP1 cell noCPT -3%, HT1080NT lethal 0% and HT1080 IDH1KD tx -1%.
Screening COc1ccc(NC(=O)Nc2cnccn2)c(OC)c1 returned IL1B secr inh -23, DT40 TDP1 CPT 5%, TDP1 cell noCPT 3%, HT1080NT lethal 5% and HT1080 IDH1KD tx 8%.
O=C(NCC(=O)N1CCN(c2ccccc2O)CC1)C1CCCCC1 was read as IL1B secr inh 5, DT40 TDP1 CPT 3.7µM*, TDP1 cell noCPT inconclusive, HT1080NT lethal 2% and HT1080 IDH1KD tx 6%.
`Cc1ccc(CC(=O)Nc2ccncc2)cc1` gave IL1B secr inh 1, DT40 TDP1 CPT 5.8µM*, TDP1 cell noCPT 4.6µM*, HT1080NT lethal -13% and HT1080 IDH1KD tx -9%.
For CCOc1ccccc1OCCCC(=O)N(CC)CC(=O)Nc1c(F)cccc1F the results were IL1B secr inh -2, DT40 TDP1 CPT 4%, TDP1 cell noCPT -24%, HT1080NT lethal -2% and HT1080 IDH1KD tx 21%.
`CC(C)c1ccc(C(=O)N2CCCC(c3cc(C(=O)Nc4ccc5c(c4)OCO5)no3)C2)cc1` (stereo unspecified) gave IL1B secr inh -5, DT40 TDP1 CPT inconclusive, TDP1 cell noCPT 21µM*, HT1080NT lethal -19% and HT1080 IDH1KD tx -11%.
For CCOC(=O)N1CCN(C(=O)c2cc3c(=O)n(C)c4ccccc4c3n2C)CC1 the results were IL1B secr inh -12, DT40 TDP1 CPT 21µM*, TDP1 cell noCPT 16µM*, HT1080NT lethal 7% and HT1080 IDH1KD tx 0%.
For COc1cc(/C=C/C(=O)N(Cc2ccccc2)c2ccccn2)cc(OC)c1OC the results were IL1B secr inh 0, DT40 TDP1 CPT inconclusive, TDP1 cell noCPT 29µM*, HT1080NT lethal -4% and HT1080 IDH1KD tx 1%.
